SENP7 inh – SENP7 protease inhibitors, primary screen, biochemical, luminescence, uHTS; recombinant SENP7, Z-RLRGG-aminoluciferin luminescence, 40 min; 330,000 compounds, 1.5% hits; inhibition, % at 5 µM; Sentrin-specific protease 7 (Homo sapiens), Q9BQF6;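 active = inhibition above about 50% at the single test dose, limit read from the data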
Target sequence (Q9BQF6 706-1050 limits assumed): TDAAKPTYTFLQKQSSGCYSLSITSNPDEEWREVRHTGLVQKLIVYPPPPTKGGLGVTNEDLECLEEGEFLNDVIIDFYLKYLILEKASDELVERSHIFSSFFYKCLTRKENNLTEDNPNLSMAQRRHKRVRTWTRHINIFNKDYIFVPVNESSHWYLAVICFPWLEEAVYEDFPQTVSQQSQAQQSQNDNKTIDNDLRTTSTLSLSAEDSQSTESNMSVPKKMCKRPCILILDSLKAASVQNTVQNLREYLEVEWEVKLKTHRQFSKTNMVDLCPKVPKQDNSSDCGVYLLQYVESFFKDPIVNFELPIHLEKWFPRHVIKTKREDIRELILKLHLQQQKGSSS
SENP8 block-1 – SENP8 protease inhibitors, primary screen, biochemical, luminescence | Sentrin-specific protease 8 (Homo sapiens), Q96LD8 | purified SENP8, Z-RLRGG-aminoluciferin cleavage | inhibition, % at 10 µM | 330,000 compounds, 1.2% hits; in the data active = inhibition above about 50%
Target sequence (Q96LD8 whole entry, looked up): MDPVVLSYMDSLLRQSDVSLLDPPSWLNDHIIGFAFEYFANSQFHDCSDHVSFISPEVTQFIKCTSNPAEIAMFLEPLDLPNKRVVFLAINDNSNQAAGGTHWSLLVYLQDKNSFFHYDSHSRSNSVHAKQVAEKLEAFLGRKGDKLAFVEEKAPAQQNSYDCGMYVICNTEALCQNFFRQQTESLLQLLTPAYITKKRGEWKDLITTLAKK
Platelet DG rel – inhibitors of platelet dense granule secretion, primary screen, cell-based, MLPCN, human platelets | 300,000 compounds, 0.22% hits | human platelet-rich plasma, SFLLRN dense granule ATP release, luminescence | inhibition, %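 (compounds screened at 7.5 µM in platelet-rich plasma)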;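 active = mean replicate score, as percent of positive control, at or above 50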
SENP6 inh – SENP6 protease inhibitors, primary screen, biochemical, luminescence, uHTS. Sentrin-specific protease 6 (Homo sapiens), Q9GZR1. Recombinant SENP6 catalytic domain, aminoluciferin luminescence. inhibition, % at 10 µM. 330,000 compounds, 1.8% hits;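 active = inhibition above about 50% at the single tested dose, limit read from the data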
SENP8 block-2 – human SENP8 protease inhibitors, primary screen, biochemical, fluorescence, Nedd8 protein substrate, uHTS | inhibition, % at 20 µM | AID 602440, 2012 | Sentrin-specific protease 8 (Homo sapiens), Q96LD8 | recombinant SENP8 | 360,000 compounds, 0.64% hits; in the data active = inhibition mostly above about 40%, no sharp cut-off; inactive = mostly below about 27%
SENP8 inh conf – human SENP8 protease inhibitors, confirmation, biochemical, Nedd8 protein substrate, single concentration; shares compounds with SENP8 block-2; purified SENP8, Nedd8-AMC/pro-Nedd8 cleavage fluorescence, 30 min; inhibition, % at 25 µM; 1,400 compounds, 15% hits; in the data active = inhibition mostly above about 39%, no sharp cut-off; inactive = mostly below about 34%
Numbers stand for hits; 0 = inactive; - = no result shown; ! = a repeat was not active. Shown are actives, neighbours in structure and some others; about 2.4% of the full set was active somewhere.

SMILES	SENP7 inh	SENP8 block-1	Platelet DG rel	SENP6 inh	SENP8 block-2	SENP8 inh conf
COc1ccc(/C=N/Nc2nnc(C)n2N)cc1OC	0	0	0	0	41	0
O=C(COC(=O)c1cc(S(=O)(=O)N2CCc3ccccc3C2)ccc1Cl)NCc1ccco1	0	0	0	0	42	57
O=C(O)c1cc2ccc(O)cc2oc1=O	-	-	-	-	0	-
Cc1c(C(=O)Oc2ccc(-c3cnc4ccccc4n3)cc2)cccc1[N+](=O)[O-]	0	0	0	0	0	-
N#CC(C#N)=c1ccc2c(c1)NC1(CCCCC1)N=2	0	0	0	0	42	24
COc1ccc(OC)c(C(=O)c2c(C)oc3cc([N+](=O)[O-])c(O)c([N+](=O)[O-])c23)c1	0	0	0	0	0	-
O=C(O)/C=C\C(=O)Nc1ccc(N2CCN(c3ccc(F)cc3)CC2)cc1	0	0	0	0	38	0
COc1ccccc1CCNC(=O)Cc1cccs1	0	0	0	0	0	-
Fc1cccc(Cc2c(-c3cccc(Cl)c3)nc3c(Cl)cc(C(F)(F)F)cn23)c1	-	-	-	-	0	-
O=C(CNS(=O)(=O)c1ccc([N+](=O)[O-])cc1)N/N=C/c1ccc(O)cc1O	0	0	0	0	0	-
CCOc1[nH]n(-c2ccccc2)c(=O)c1C=Nc1ccc(Cl)cc1	0	0	0	0	40.3	0
CC(=O)c1sc(NC(=O)CN2C(=O)C3CC=CCC3C2=O)nc1-c1ccccc1 (centres undefined)	0	0	0	0	0	-
O=C(Nc1ccc(N2CCOCC2)cc1)C1CCN(S(=O)(=O)Cc2ccccc2)CC1	0	0	-	0	40	0
COc1cccc(Nc2cc(N3CCOCC3)c3nonc3c2[N+](=O)[O-])c1	0	0	0	0	44	0
O=C(C[n+]1cc(-c2ccccc2)n2c1CCCCC2)c1ccc(Br)cc1	0	0	0	0	46	0
CCc1nc2c(OCc3ccccc3)cccn2c1N(Cc1ccccc1)C(C)=O	-	-	-	-	0	-
Cc1ccccc1C([O-])=Nc1ccc[n+](-c2nc3ccccc3nc2NS(=O)(=O)c2ccccc2)c1	0	0	0	0	-	-
O=S(=O)(c1ccccc1Br)N1CCC(O)(c2cccnc2)CC1	0	0	0	0	0	-
COC(=O)C1CCN(Cc2c(C(=O)N3C[C@@H](C)O[C@@H](C)C3)nc3ccc(Cl)cn23)CC1	0	0	0	0	0	-
O=C(NC1CCCC1)C(c1cccs1)N(Cc1ccco1)C(=O)c1csnn1 (centres undefined)	0	0	0	0	40.5	0
Cc1ccc(Cn2cc(/C=C/C(=O)O)c(-c3ccccc3)n2)cc1	0	0	0	0	43	0
O=C(Cc1cc(=O)[nH][nH]1)N/N=C/c1c(Cl)cccc1Cl	0	0	0	0	44!	0
O=C1c2ccccc2C(c2nnnn2Cc2ccccc2)N1Cc1cccnc1 (centres undefined)	-	-	-	-	0	-
O=C(NCc1ccccc1Cl)C(=O)c1cn(CC(=O)N2CCOCC2)c2ccccc12	0	0	0	0	0	-
Cc1[nH]n(-c2ccccc2)c(=O)c1C=Nc1cnc2ccccc2c1	0	0	0	0	0	-
SMILES	SENP7 inh	SENP8 block-1	Platelet DG rel	SENP6 inh	SENP8 block-2	SENP8 inh conf
O=C(Cn1cnc2ccccc2c1=O)Nc1nnc(SCc2ccccc2)s1	0	0	0	0	42	0
Cn1c(=O)[nH]c(=O)c2c1nc(CN1CCN(c3cccc(Cl)c3)CC1)n2Cc1ccccc1Cl	0	0	0	0	0	-
CCc1ccc(-c2cn3nc(C)c(C)nc3n2)cc1	0	0	0	0	0	-
CCOC(=O)C(/C=C(\C#N)C(=O)OCC)=C(/N)N1CCN(c2ccc(Cl)cc2)CC1	0	0	0	0	46.5	0
O=[N+]([O-])c1ccc(NC2CCN(Cc3ccccc3)CC2)c([N+](=O)[O-])c1	0	0	0	0	0	-
Cc1ccc2c(c1)C1CC(C)(O2)N(c2cccc(C(=O)NC3CCN(Cc4ccccc4)CC3)c2)C(=O)N1 (centres undefined)	0	0	0	0	0	-
CCn1nnnc1NCc1ccc(OCc2c(F)cccc2Cl)c(OC)c1	0	0	0	0	0	-
COc1ccc(NCC(=O)N/N=C2\CCc3ccccc32)cc1	0	0	0	0	40	0
Cc1cc(C(=O)N/N=C/c2ccc([N+](=O)[O-])s2)c2ccccc2n1	0	0	0	0	46.3	0
O=C(NCCCSc1ccccc1)c1cc(Cl)ccc1O	0	0	0	0	0	-
COc1ccc(-c2csc(Nc3ccccn3)n2)cc1OC	0	0	0	0	0	-
CC1CCC2C(=O)N(c3ccc(NC4CCN(Cc5ccccc5)CC4)c([N+](=O)[O-])c3)C(=O)C2C1 (centres undefined)	0	0	0	0	47	0
Cc1ccc2oc(Nc3nc(-c4ccccc4)cc(=O)[nH]3)nc2c1	0	0	0	0	-	-
Cc1nc([N+](=O)[O-])c(Br)n1CC(=O)c1ccc(Cl)cc1	0	0	0	0	42	0
O=C1CN(c2ccc(Cl)cc2)C(=O)CN1NC(=S)Nc1ccc(Cl)cc1	0	0	0	0	43	0
COc1ccc2[nH]c3c(c2c1)CCNC3=O	0	0	0	0	0	-
CC(C)N(C(=O)CSc1nn2c(=O)c(C(C)(C)C)nnc2s1)c1ccccc1	0	0	0	0	40	0
Cc1noc(NS(=O)(=O)c2ccc(NC(=O)CCC3CCCC3)cc2)c1C	0	0	0	0	43	0
COc1ccc(-n2c(O)c(C=NCc3ccccn3)c3ccccc3c2=O)c(OC)c1	0	0	0	0	41	0
COc1cc(C(=O)COC(=O)c2ccc([N+](=O)[O-])o2)cc(OC)c1OC	0	0	-	0	0	-
CCCN(CCC)CCCNc1ccc(C(=O)Nc2cccc(OC)c2)cc1[N+](=O)[O-]	0	0	0	0	35	0
CCCCOc1ccc(N2C(=O)CC(NCc3ccncc3)C2=O)cc1 (centres undefined)	0	0	0	0	0	-
Cc1ccc(-c2nc3ccccc3nc2Cl)cc1	0	0	0	0	0	-
CC(C)[C@H](NC(=O)N1c2ccccc2NC(=O)[C@@H]1C(C)C)C(=O)N[C@@H](Cc1ccccc1)C(=O)O	0	0	0	0	53.6	0
